target: T1, Aspartate--tRNA(Asp/Asn) ligase (Mycobacterium tuberculosis (strain ATCC 25618 / H37Rv)) (UniProt P9WFW3); assay: Assay for Asp RNA synthetase-1 from Mycobacterium tuberculosis; format: functional; set-up: scale not given: direction of the effect not stated beside the values; conditions: 30 µM; note: in the data most compounds retested in dose-response had high values
T1 sequence (whole entry): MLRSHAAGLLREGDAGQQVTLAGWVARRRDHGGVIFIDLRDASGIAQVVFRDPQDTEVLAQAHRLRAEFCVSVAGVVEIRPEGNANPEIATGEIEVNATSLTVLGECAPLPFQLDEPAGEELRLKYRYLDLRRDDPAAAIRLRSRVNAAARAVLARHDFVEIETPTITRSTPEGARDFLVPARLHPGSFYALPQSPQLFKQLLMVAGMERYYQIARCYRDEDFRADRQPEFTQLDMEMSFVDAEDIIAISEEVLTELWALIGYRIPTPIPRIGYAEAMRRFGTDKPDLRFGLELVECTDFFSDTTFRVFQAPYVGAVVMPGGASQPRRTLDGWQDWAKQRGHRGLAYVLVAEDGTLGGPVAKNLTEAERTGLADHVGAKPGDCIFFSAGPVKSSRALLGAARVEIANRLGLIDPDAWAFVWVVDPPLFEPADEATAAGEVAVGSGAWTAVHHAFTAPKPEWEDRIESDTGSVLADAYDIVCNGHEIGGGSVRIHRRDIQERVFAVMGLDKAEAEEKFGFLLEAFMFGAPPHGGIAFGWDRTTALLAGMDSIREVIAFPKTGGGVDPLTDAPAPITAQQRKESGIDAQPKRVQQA

Going from `CC(C)n1cc(C(=O)N2Cc3ccccc3OC3(CCOCC3)C2)cn1` to `O=C1COC2(CCN(C(=O)c3ccco3)CC2)CN1Cc1ccccn1`, the Percent Effect falls from -1.29% to -2.5%.

Compared with `CCC(=O)N1CCC2(CC1)COc1ccccc1S(=O)(=O)N(C)C2`, `Cc1occc1C(=O)N1CCC2(CC1)CC(c1cccnc1)C(=O)N2C` (stereo not given) is higher in Percent Effect: -1.57% for the first, -1.22% for the second.

First: O=C(c1ccco1)N1CCCC(c2cc(C(F)F)n3ncnc3n2)C1 (stereo not given)
Second: Cc1cc(OCC(=O)N2CCCC(c3noc(C)n3)C2)no1 (stereo not given)
The Percent Effect of the first is higher: -0.849% for the first, -1.75% for the second.

Going from `c1csc(-c2nc(CN3CCn4c(nnc4C4CC4)C3)co2)c1` to `CN(C)CC1CN(Cc2coc(-c3ccccc3Cl)n2)CCO1` (stereo not given), the Percent Effect falls from -3.42% to -5.66%.

Going from `CC(C)c1nc(C(=O)N2CCCC(n3cncn3)C2)c[nH]1` (stereo not given) to `CC1CCCN(C(=O)c2cccc(CS(C)(=O)=O)c2)C1` (stereo not given), the Percent Effect rises from -5.02% to -4.9%.

Compared with `Cc1nc(CN2CCCC(Cn3cc(CCO)nn3)C2)c[nH]1` (stereo not given), `CCn1cc(CN2CCCn3nc(CNC(=O)C4CCC4)cc3C2)cn1` is higher in Percent Effect: 0.881% for the first, 4.07% for the second.

First: CCSCCNC(=O)C(c1cccc(C)c1)N(C)C (stereo not given)
Second: Cc1ccc(OCCCNC(=O)NC(C)c2nncn2C)cc1 (stereo not given)
The Percent Effect of the first is higher: 0.569% for the first, -2.1% for the second.

Going from `Fc1ccc(OCCCN2CCOC(Cn3cncn3)C2)cc1` (stereo not given) to `O=C1CCC2(CCN(Cc3ccc(F)cc3)CC2)N1Cc1ccccc1`, the Percent Effect rises from -6.13% to -0.182%.

Going from `CCc1cc(NCCNc2cccnc2)n2nccc2n1` to `CCc1nc(C)c(C(=O)NCCNc2cnccn2)s1`, the Percent Effect rises from 0.0112% to 4.33%.

Going from `O=C(NC1CCCC1)NC1CCC(C(=O)N2CCSCC2)CC1` (stereo not given) to `Cc1cn(CC(=O)NC2CCN(C(=O)C3CC3)CC2)c2ccccc12`, the Percent Effect rises from 1.78% to 2.13%.

First: O=C(CCn1cccn1)N1CCN(CC(F)F)CC1
Second: CCC(=O)N1CCC(c2nc3ccc(NC(C)C)cn3n2)CC1
The Percent Effect of the first is higher: 2.16% for the first, -3.11% for the second.

First: COC(=O)C1CCN(C(=O)c2ccc(NS(C)(=O)=O)c(C)c2)CC1
Second: CC1CCN(CCCNS(=O)(=O)c2cccc(F)c2)CC1
The Percent Effect of the first is lower: -2.94% for the first, 11.5% for the second.

First: O=C(Nc1ccc(N2CCCC2)nc1)N1CCc2ccccc2C1
Second: Cc1nn(C)c(N2CCOCC2)c1CNC1CCc2ccccc2C1 (stereo not given)
The Percent Effect of the first is higher: 2.91% for the first, -2.23% for the second.

First: CC1COCCN1Cc1nc(-c2cccc(Br)c2)no1 (stereo not given)
Second: Cc1cc(C)n(Cc2ccc(C(=O)NCCN3CCOCC3)cc2)n1
The Percent Effect of the first is higher: 4.5% for the first, -4.18% for the second.

First: CN(CCC#N)C(=O)CN1CCCC1c1ccsc1 (stereo not given)
Second: COc1ccc(F)cc1CN1CCCC(c2cc(C(N)=O)[nH]n2)C1 (stereo not given)
The Percent Effect of the first is higher: 2.1% for the first, -5.13% for the second.

Compared with `CCC1=N[C@@]2(CC[C@@H]3CN(C(=O)NC(C)C)C[C@@H]32)C(=O)N1C`, `CNC(=O)c1cc2c(nc1NC(C)C)CCN(C(=O)NC(C)C)CC2` is higher in Percent Effect: -7.39% for the first, -2.07% for the second.

Compared with `CCn1ncc(Br)c1CN(C)S(=O)(=O)c1ccc(C)cc1`, `CN(Cc1ccccc1F)C(=O)CS(=O)(=O)Cc1ccc(Cl)c(Cl)c1` is higher in Percent Effect: 0.0735% for the first, 2.16% for the second.

First: Cn1cnnc1S(=O)(=O)C1CCN(S(=O)(=O)c2c(Cl)cccc2Cl)CC1
Second: CN(C)CC(=O)N1C[C@@H]2CC[C@H](Oc3ccccc3Cl)[C@@H]2C1
The Percent Effect of the first is lower: -0.575% for the first, 1.77% for the second.

First: O=C(N1CCOCC1)N1CCc2ncnc(NC3CC3)c2CC1
Second: COCC1CN(C(=O)c2ccnnc2)Cc2c1cnn2C (stereo not given)
The Percent Effect of the first is higher: 6.32% for the first, 0.28% for the second.

First: CNC(=O)c1ccc(CN(C(=O)c2scnc2C)C2CC2)cc1
Second: COc1cc(CNCc2ccc(NC(=O)NC(C)C)cc2)cc(OC)c1
The Percent Effect of the first is lower: -2.83% for the first, 1.67% for the second.

target: Shiga toxin 2 (Escherichia coli O157:H7) (UniProt P09385+P09386); assay: E. coli 0.157:H7 Shiga Toxin SOP - stx2 screening assay; format: functional; set-up: scale not given: direction of the effect not stated beside the values; conditions: 30 µM

First: CC(C)n1cc(C(=O)N2Cc3ccccc3OC3(CCOCC3)C2)cn1
Second: O=C1COC2(CCN(C(=O)c3ccco3)CC2)CN1Cc1ccccn1
The Percent Effect of the first is lower: -21.7% for the first, -3.41% for the second.

Compared with `CCC(=O)N1CCC2(CC1)COc1ccccc1S(=O)(=O)N(C)C2`, `Cc1occc1C(=O)N1CCC2(CC1)CC(c1cccnc1)C(=O)N2C` (stereo not given) is lower in Percent Effect: 6.18% for the first, -20.1% for the second.

Going from `O=C(c1ccco1)N1CCCC(c2cc(C(F)F)n3ncnc3n2)C1` (stereo not given) to `Cc1cc(OCC(=O)N2CCCC(c3noc(C)n3)C2)no1` (stereo not given), the Percent Effect falls from -7.72% to -41.1%.

First: c1csc(-c2nc(CN3CCn4c(nnc4C4CC4)C3)co2)c1
Second: CN(C)CC1CN(Cc2coc(-c3ccccc3Cl)n2)CCO1 (stereo not given)
The Percent Effect of the first is higher: 1.36% for the first, -26.4% for the second.

First: CC(C)c1nc(C(=O)N2CCCC(n3cncn3)C2)c[nH]1 (stereo not given)
Second: CC1CCCN(C(=O)c2cccc(CS(C)(=O)=O)c2)C1 (stereo not given)
The Percent Effect of the first is higher: -8.87% for the first, -32% for the second.

Compared with `Cc1nc(CN2CCCC(Cn3cc(CCO)nn3)C2)c[nH]1` (stereo not given), `CCn1cc(CN2CCCn3nc(CNC(=O)C4CCC4)cc3C2)cn1` is lower in Percent Effect: -6.46% for the first, -31% for the second.

First: CCSCCNC(=O)C(c1cccc(C)c1)N(C)C (stereo not given)
Second: Cc1ccc(OCCCNC(=O)NC(C)c2nncn2C)cc1 (stereo not given)
The Percent Effect of the first is lower: -22.9% for the first, 7.34% for the second.

First: Fc1ccc(OCCCN2CCOC(Cn3cncn3)C2)cc1 (stereo not given)
Second: O=C1CCC2(CCN(Cc3ccc(F)cc3)CC2)N1Cc1ccccc1
The Percent Effect of the first is lower: -10.5% for the first, 6.77% for the second.

Going from `CCc1cc(NCCNc2cccnc2)n2nccc2n1` to `CCc1nc(C)c(C(=O)NCCNc2cnccn2)s1`, the Percent Effect rises from -5.46% to 8.72%.

Going from `O=C(NC1CCCC1)NC1CCC(C(=O)N2CCSCC2)CC1` (stereo not given) to `Cc1cn(CC(=O)NC2CCN(C(=O)C3CC3)CC2)c2ccccc12`, the Percent Effect rises from -37.4% to 6.97%.

Going from `O=C(CCn1cccn1)N1CCN(CC(F)F)CC1` to `CCC(=O)N1CCC(c2nc3ccc(NC(C)C)cn3n2)CC1`, the Percent Effect falls from 15.4% to -40.8%.

Going from `COC(=O)C1CCN(C(=O)c2ccc(NS(C)(=O)=O)c(C)c2)CC1` to `CC1CCN(CCCNS(=O)(=O)c2cccc(F)c2)CC1`, the Percent Effect falls from -1.7% to -61.6%.

First: O=C(Nc1ccc(N2CCCC2)nc1)N1CCc2ccccc2C1
Second: Cc1nn(C)c(N2CCOCC2)c1CNC1CCc2ccccc2C1 (stereo not given)
The Percent Effect of the first is lower: -147% for the first, -3.73% for the second.

Going from `CC1COCCN1Cc1nc(-c2cccc(Br)c2)no1` (stereo not given) to `Cc1cc(C)n(Cc2ccc(C(=O)NCCN3CCOCC3)cc2)n1`, the Percent Effect falls from 32% to 6.83%.

Compared with `CN(CCC#N)C(=O)CN1CCCC1c1ccsc1` (stereo not given), `COc1ccc(F)cc1CN1CCCC(c2cc(C(N)=O)[nH]n2)C1` (stereo not given) is lower in Percent Effect: 22% for the first, 1.05% for the second.

First: CCC1=N[C@@]2(CC[C@@H]3CN(C(=O)NC(C)C)C[C@@H]32)C(=O)N1C
Second: CNC(=O)c1cc2c(nc1NC(C)C)CCN(C(=O)NC(C)C)CC2
The Percent Effect of the first is higher: 3.05% for the first, 0.412% for the second.

First: CCn1ncc(Br)c1CN(C)S(=O)(=O)c1ccc(C)cc1
Second: CN(Cc1ccccc1F)C(=O)CS(=O)(=O)Cc1ccc(Cl)c(Cl)c1
The Percent Effect of the first is lower: -7.09% for the first, 37% for the second.

Going from `Cn1cnnc1S(=O)(=O)C1CCN(S(=O)(=O)c2c(Cl)cccc2Cl)CC1` to `CN(C)CC(=O)N1C[C@@H]2CC[C@H](Oc3ccccc3Cl)[C@@H]2C1`, the Percent Effect rises from 0.759% to 12.4%.

Compared with `O=C(N1CCOCC1)N1CCc2ncnc(NC3CC3)c2CC1`, `COCC1CN(C(=O)c2ccnnc2)Cc2c1cnn2C` (stereo not given) is higher in Percent Effect: -39.4% for the first, -14.3% for the second.

Going from `CNC(=O)c1ccc(CN(C(=O)c2scnc2C)C2CC2)cc1` to `COc1cc(CNCc2ccc(NC(=O)NC(C)C)cc2)cc(OC)c1`, the Percent Effect falls from -32.1% to -65.1%.

From ChEMBL document CHEMBL3988442, “University of Dundee, Small-Polar-MMV Screening Library” (2021)
